Source: PubChem BioAssay
KDM5B inh: Primary screen for KDM5B Histone Demethylases FDH-coupled qHTS | Lysine-specific demethylase 5B (Homo sapiens), Q9UGL1 | KDM5B demethylase, FDH-coupled NADH fluorescence (FDH is formaldehyde dehydrogenase) | Potency, µM (series often up to 57.7 µM), hits mostly inhibitors | 220,000 tested, 2.6% active | AID 1347165, 2019; active = well fitted inhibition curve with a large enough effect; note: 0% is about no effect; nearly all actives have a fitted effect of over 70% in size
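Here, H3K4me3 peptide (12.5 µM in substrate mix) is demethylated by KDM5BΔAP, 200 nM final, after 10 min compound exposure. Formaldehyde product is coupled through FDH (0.25 U/mL in mix) to NADH fluorescence; 30-min ΔRFU feeds dose-response curves.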
An asterisk follows results filed as active; i = inactive. Only a selection was taken, and hits are over-represented in it overall. Potency is the fitted concentration of half-maximal effect.

SMILES | KDM5B inh
CC(C)CC1(C)OCC(CN2CCCCC2)O1 (configuration not stated) | i
Brc1ccc(-c2ccnc3nc(-c4ccco4)nn23)s1 | 28.2µM*
c1ccc(-c2ccnc3nc(C4CC4)nn23)cc1 | 28.2µM*
COCCOc1cc(C)c2c(c1C)C[C@H](C(C)C(=O)N1CCSCC1)CC2 (some centres not stated) | i
Cc1nc(CC(=O)N2CCCC(c3ccc(C(=O)O)cc3)C2)cs1 (configuration not stated) | i
COCCNC(=O)[C@@H]1C[C@@H](c2ccc(F)cc2)N([S+](=O)([O-])c2ccccc2)C1 | i
CCCCOc1ccc(C(=O)N2CCC[C@H]2c2nc(-c3ccccc3Cl)no2)cc1 | i
Cc1cc(SCC(=O)NCCCN2CCCC2=O)nc2ccccc12 | i
Cc1cn2nc(C(=O)Nc3ccccc3C)cc2c(N2CCSCC2)n1 | 35.5µM*
CNC(=O)c1cccc(-c2cnc(Nc3ccc(F)c(Cl)c3)c3c2CCO3)c1 | 35.5µM*
Cc1cc(NC(=O)N(Cc2ccco2)C2CCCC2)no1 | i
CC(C)C(=O)N1CCCC(CN2CCN(c3ccccn3)CC2)C1 (configuration not stated) | i
COc1ccc(S(=O)(=O)N2CCN(Cc3ccc(C(F)(F)F)cc3)CC2)cc1OC | i
CN(C)c1cccc(C(=O)NC2CCN(c3cc(-c4ccccc4)[nH]n3)CC2)c1 | 20µM*
CCOc1ccc(-c2cc(C(=O)N3CCN(c4ncccn4)CC3)c3ccccc3n2)cc1 | i
O=C(Nc1ccccc1Cl)c1ccc2ccccc2n1 | i
CNC(=O)[C@@H](c1ccccc1F)N1CCC[C@H]1C(=O)NCc1cccnc1 | i
CN(Cc1cnn(C)c1)C(=O)c1cc(-c2ccccc2)nc2ccccc12 | i
COc1cc(C=O)cc(Br)c1OC(=O)c1ccc(C)cc1 | i
CC(=O)N1CC(CO)C2(CCN(C(=O)c3ccc(Br)cc3)CC2)C1 (configuration not stated) | i
Cc1nc2c(c(-c3ccc(O)cc3)n1)CN(Cc1ccc(F)cc1)CC2 | i
Cc1ccc(C)c(OCc2cc(C(=O)N3CCC(N4CCSCC4)CC3)no2)c1 | i
COc1ccc(N2C(=O)CN(C3CCCC3)[C@H]3CS(=O)(=O)C[C@H]32)cc1 | i
N#Cc1ccc(CN2CCn3c(nnc3C3CCCNC3)C2)cc1 (configuration not stated) | 20µM*
COc1cc(C2CC(=O)Nc3c2c(C)nn3-c2ccc(C)cc2)cc(OC)c1O (configuration not stated) | i
SMILES | KDM5B inh
Nc1nnnn1NCc1ccc(-c2ccccc2)o1 | i
COc1ccc(-c2noc(-c3nc(-c4ccccn4)no3)n2)cc1 | i
CC(C)N(C(=O)CC(C#N)(CC(=O)N(C(C)C)C(C)C)c1nc2ccccc2s1)C(C)C | i
CC(C)CN(CC1CN(C(=O)Nc2cccc(Cl)c2)CCO1)C(=O)c1ccc(F)cc1 (configuration not stated) | i
CC(=O)N1CC2(Cc3ccccc31)CN(C(=O)c1cccc(Cl)c1)C2 | i
CCOC(=O)C1CCCN(S(=O)(=O)NCc2ccnc(Oc3ccc(OC)cc3)c2)C1 (configuration not stated) | i
COC[C@@H]1CN(Cc2ccc(C)o2)C[C@H]1C(=O)N(C)C | i
CCCCCn1nc(C(=O)Nc2cc(C)cc(C)c2)c2ccccc2c1=O | i
CCCOc1ccc(-c2cc(C(=O)O)c3cccc(C)c3n2)cc1 | i
Cc1nc2nc3ccn(CCCN4CCOCC4)c(=O)c3c(-c3ccccc3)n2n1 | i
O=C(NCc1ccc(-c2ccc(F)cc2)o1)C1CC(=O)N(Cc2cccnc2)C1 (configuration not stated) | 25.1µM*
Fc1cccc(Cc2noc(-c3nc(-c4ccccc4F)no3)n2)c1 | i
O=C(NCCc1ccccc1)C(=O)NCC(c1cccnc1)N1CCN(c2ccccc2F)CC1 (configuration not stated) | i
CC(C)c1cccc(C(C)C)c1NC(=O)N1CCc2c(c3cc(F)ccc3n2C)C1 | 25.1µM*
CN(Cc1cc(C2CC2)n[nH]1)c1nccc(-c2cccnc2)n1 | 22.4µM*
CN(C)C[C@@H]1CN(C)C[C@H]1NS(=O)(=O)c1ccccc1C(F)(F)F | i
CCc1noc(-c2ccn3c(CNC(=O)c4ccc(OC)cc4)nnc3c2)n1 | 14.1µM*
O=C(N1CCC(c2noc(C3CC3)n2)C1)C1(c2ccccc2)CC1 (configuration not stated) | i
COc1ncc(-c2cccc(COc3ccc4c(cnn4CC[S+](C)(=O)[O-])c3)c2)cn1 | 35.5µM*
O=C(COCc1nc2ccccc2c(=O)[nH]1)Nc1nc(-c2ccc3ccccc3c2)cs1 | i
O=C(NCCOc1ccccc1)c1cnc2n1CCN(CC1CCOCC1)CC2 | i
COc1ccc(NC(=O)c2ccc3c(c2)NC(C)(COc2ccc4[nH]ccc4c2)CO3)cn1 (configuration not stated) | 20µM*
O=C(N/N=C/c1ccccc1OCCCOc1ccccc1Cl)c1ccccc1 | i
Cc1ccc(C)c(NC(=O)C(Sc2ccc(S(=O)(=O)N3CCCC3)cn2)c2ccccc2)c1 (configuration not stated) | i
Cn1ncc(N2CCC(CNC(=O)CCN3CCCC3=O)C2)cc1=O (configuration not stated) | i
SMILES | KDM5B inh
Cc1ccc(S(=O)(=O)NC[C@H]2OC[C@@H](NC3CCNCC3)[C@@H]2O)cc1 | i
COC[C@H]1CCCN1C(=O)CC[C@H]1CNC(=O)[C@@H]2[C@@H](CCN2C)N1C | i
Cc1cccc(N2CCN(Cc3ncc(-c4ccc(F)cc4)o3)CC2)c1C | i
CC(C)c1ccc(NC(=O)Cn2nc3ccc(S(=O)(=O)C4CCCCC4)nn3c2=O)cc1 | i
CN(C)/C=C/C(=O)c1ccc([N+](=O)[O-])cc1 | i
O=S(=O)(c1ccc(-c2csc(Nc3cccc4ccccc34)n2)cc1)N1CCCCC1 | i
CN(Cc1ccccc1)C(=O)C1(C)COCc2cnc(Nc3ccccc3)nc21 (configuration not stated) | i
CCc1nn(-c2ccccc2)c(Oc2ccccc2OC)c1CCC(=O)NCCOC | i
COc1ccccc1-c1nc2cnccn2c1NCCC(=O)N1CCc2ccccc21 | 28.2µM*
CCn1cc(CN(C)C(=O)c2cc(-c3ccc(OC)cc3)cn2CC)c(C)n1 | i
S=C(NCCc1c[nH]c2ccccc12)Nc1cccc(Cl)c1 | i
O=C(NC1CCN(c2cc(-c3ccccc3)[nH]n2)C1)c1ccccc1Cl (configuration not stated) | i
CCc1noc(-c2ccn3c(CNC(=O)CCCc4ccccc4)nnc3c2)n1 | 7.08µM*
COc1ccc(C(=O)NC2CCN(c3cc(-c4cccs4)[nH]n3)CC2)cc1F | i
O=C(O)c1cccc(-c2cc(C(F)(F)F)ccc2Cl)c1 | i
CN(Cc1ccc(N2CCOCC2)cc1)C(=O)[C@H]1CN(Cc2ccccc2)C[C@H]1C(=O)O | i
CC(C)(C)c1nnc([C@H]2CCN(Cc3cnc4ccccc4c3)C2)o1 | 35.5µM*
O=C(c1cc(-c2ccc(F)cc2)on1)N1CCOCC1 | i
